Results on 12 molecules are retold here after PubChem BioAssay (NCATS).

The structures appear in SMILES notation. Records with an inconclusive call do not appear. Where a call stands in place of a potency, no number is given. Active and inactive are the calls of the source. Calls follow the shape of the dose curve; as a rule, active = well fitted inhibition curve with a large enough effect; inconclusive = small, poorly fitted or top-dose-only effect; inactive = flat fitted curve, though single readings scatter. *1 amine or outer side, *2 acyl side, *3 side chain or, on linkers, in order; H or OH if unused. Where a SMILES comes first, the peptide text is derived from it. Bridges are numbered along the chain shown (N, C = ends). [ ]: non-standard residue; d: D form. The star is where a group is joined. pTerphenylCO(4''-OnC5H11) = CCCCCOc1ccc(-c2ccc(-c3ccc(C(=O)*)cc3)cc2)cc1; Orn(4R-OH,5R-OH) = O=C([C@H](C[C@@H](O)[C@@H](O)N[*:3])N[*:1])[*:2]; hTyr(3S-OH,4S-OH) = N[C@H](C(=O)O)[C@H](O)[C@@H](O)c1ccc(O)cc1; Pro(3S-OH,4S-Me) = C[C@H]1CN[C@H](C(=O)O)[C@H]1O; Hyp = O=C(O)[C@@H]1C[C@@H](O)CN1

Chain of Calcium and integrin-binding protein 1 (Homo sapiens) (Q99828 whole entry, looked up): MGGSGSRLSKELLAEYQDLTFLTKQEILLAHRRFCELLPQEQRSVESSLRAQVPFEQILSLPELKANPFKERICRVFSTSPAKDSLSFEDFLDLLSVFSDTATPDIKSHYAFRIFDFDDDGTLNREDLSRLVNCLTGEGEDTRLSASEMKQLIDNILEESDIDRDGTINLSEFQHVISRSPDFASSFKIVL

This assay addresses Calcium and integrin-binding protein 1 (Homo sapiens) (UniProt Q99828). Kind of assay: Primary qHTS for Identification of Calcium Integrin Binding Protein 1 (CIB1) Competitor (AID 1508620).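 Also: GST tagged CIB1 binding a fluorescein labelled alphaIIb integrin peptide tracer; top concentration of the series differs between compounds.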 The conditions noted are these: CIB1-GST / FITC-alphaIIb peptide fluorescence polarization; series mostly up to 114 µM. The method, boiled down:
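CIB1-GST (1 uM final) and compound incubated 15 min at room temperature before adding FITC-alphaIIb peptide tracer (100 nM final). Competition for binding read by fluorescence polarization (ex 480, em 540) after another 15 min at room temperature.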
In general terms: qHTS replaces the single test concentration by a dilution series.
With `C/C=C/C=C/C=C/C(=O)O[C@@H]1C=C2COC(=O)[C@]2(O)[C@@]2(C)CCCC(C)(C)[C@H]12`, the Potency result is “inactive”.

On to `Cn1cc(-c2ccc3c(c2)CCN3C(=O)Cc2cccc(C(F)(F)F)c2)c2c(N)ncnc21`, for which the Potency result was “inactive”. Take `COc1c(C(C)C)c(O)c(O)c2c1C(OC)[C@H]1OC(=O)[C@@]23CCCC(C)(C)[C@H]13` (some centres not stated): the Potency result is “inactive”. With `CC(=O)OC1[C@H]2[C@@H](C[C@@H](C)[C@@H]3C=CC(=O)[C@@]13C)OC(=O)[C@@H]2C` (some centres not stated) the entry was “inactive”.

In the case of `NCC(CNc1nc(Nc2cccc(NC(=O)N3CCCC3)c2)ncc1I)C(=O)c1cccs1` (configuration not stated), the Potency result was “inactive”.

With `Cc1cc(-c2cc(OC(=O)c3ccccc3)ccc2Cl)cc2nnc(Nc3ccc(OCCN4CCCC4)cc3)nc12`, the Potency entry is “inactive”. With `O=C(Cc1c(F)cccc1F)Nc1cc(OCc2ccc(Cl)cc2)ccn1` the entry was “inactive”. Next, `COc1cc(CCc2ccc(OCC=C(C)C)cc2)cc(OC)c1OC`: “inactive”; `CC1(C(=O)Nc2ccc(F)nc2)CCCN1c1nc(Nc2cc(C3CC3)[nH]n2)c2cccn2n1` (configuration not stated): “inactive”. `C=C1C(=O)O[C@@H]2C[C@H](C)C3=CC(=O)[C@H](O)[C@@]3(C)C[C@H]12`: the Potency entry was “inactive”.

As to `C[C@@]12C(=O)N(c3ccc(C(=O)Nc4cccc5cccnc45)cc3)C(=O)[C@@H]1[C@@H]1C=C[C@H]2C1`, the Potency result is “inactive”.

Regarding `CCCCCOc1ccc(-c2ccc(-c3ccc(C(=O)N[C@H]4C[C@@H](O)[C@@H](O)NC(=O)[C@@H]5[C@@H](O)[C@@H](C)CN5C(=O)[C@H]([C@@H](C)O)NC(=O)[C@H]([C@H](O)[C@@H](O)c5ccc(O)cc5)NC(=O)[C@@H]5C[C@@H](O)CN5C(=O)[C@H]([C@@H](C)O)NC4=O)cc3)cc2)cc1` ({pTerphenylCO(4''-OnC5H11)}-[Orn(4R-OH,5R-OH)]T[Hyp][hTyr(3S-OH,4S-OH)]T[Pro(3S-OH,4S-Me)]; lactam 1-C), the Potency result was “inactive”.
